Measurements reported in the supplement of paper PMC10849652.
Targets with a hit are over-represented here; the source holds about 7,900 in all. About 0.6% of all pairs of compound and target were hits. Unmarked numbers belong to inactive results.

Columns and labels:
Assay in all cases: log2 fold change, soluble protein after heating vs DMSO (PISA); higher = thermal stabilisation; K562 cells, 10 uM, 30 min; active = over 0.2 and 3.5 SD of the protein, either way, in both replicates (recomputed)
[1] = compound: COC1=CC=C(C=C1)CN2C=CC3=C2C=C(C=C3)C(=O)NO
Outline: (§1)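 K562 cells (2×10^6 cells/mL) were treated with 10 μM compound for 30 min, and aliquots were heated for 3 min over 48°C-58°C. Pooled aliquots were extracted in PBS with 0.5% NP-40 at 4°C, and the supernatant after 21,000xg for 90 min was measured by TMTpro 16plex LC-MS/MS with channel sums equalised. Reported thermal stability, relative to control samples and from duplicates, is a log2 fold change.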

filanesib = compound: CON(C)C(=O)N1N=C(c2cc(F)ccc2F)S[C@@]1(CCCN)c1ccccc1 [filanesib]
Outline: as §1

zotarolimus = compound: CO[C@H]1C[C@@H]2CC[C@@H](C)[C@@](O)(O2)C(=O)C(=O)N2CCCC[C@H]2C(=O)O[C@H]([C@H](C)C[C@@H]2CC[C@H](n3cnnn3)[C@H](OC)C2)CC(=O)[C@H](C)/C=C(\C)[C@@H](O)[C@@H](OC)C(=O)[C@H](C)C[C@H](C)/C=C/C=C/C=C/1C [zotarolimus]
Outline: as §1

idasanutlin = compound: COc1cc(C(=O)O)ccc1NC(=O)[C@@H]1N[C@@H](CC(C)(C)C)[C@](C#N)(c2ccc(Cl)cc2F)[C@H]1c1cccc(Cl)c1F [idasanutlin]
Outline: as §1

alisertib = compound: COc1cc(Nc2ncc3c(n2)-c2ccc(Cl)cc2C(c2c(F)cccc2OC)=NC3)ccc1C(=O)O [alisertib]
Outline: as §1

[2] = compound: COc1cc2nc(-c3cc(F)ccc3O)nc(N[C@@H]3CNC[C@H]3C(C)(C)O)c2cc1OC
Outline: as §1

gefitinib = compound: COc1cc2ncnc(Nc3ccc(F)c(Cl)c3)c2cc1OCCCN1CCOCC1 [gefitinib]
Outline: as §1

[3] = compound: COc1cccc2cc(-c3nc([C@H]4CC[C@H](C(=O)O)CC4)n4ncnc(N)c34)[nH]c12
Outline: as §1

lapatinib = compound: CS(=O)(=O)CCNCc1ccc(-c2ccc3ncnc(Nc4ccc(OCc5cccc(F)c5)c(Cl)c4)c3c2)o1 [lapatinib]
Outline: as §1

pictilisib = compound: CS(=O)(=O)N1CCN(Cc2cc3nc(-c4cccc5[nH]ncc45)nc(N4CCOCC4)c3s2)CC1 [pictilisib]
Outline: as §1

[4] = compound: CS(=O)(=O)c1ccc(-c2cnc(N)c(C(=O)Nc3ccccc3)n2)cc1
Outline: as §1

crizotinib = compound: C[C@@H](Oc1cc(-c2cnn(C3CCNCC3)c2)cnc1N)c1c(Cl)ccc(F)c1Cl [crizotinib]
Outline: as §1

[5] = compound: C[C@@H]1COCCN1C2=NC(=NC(=C2)C3(CC3)S(=O)(=O)C)C4=C5C=CNC5=CC=C4
Outline: as §1

[6] = compound: C[C@H](C1=CC=C(C=C1)C(=O)NC2=C3C=CNC3=NC=C2)N
Outline: as §1

duvelisib = compound: C[C@H](Nc1ncnc2nc[nH]c12)c1cc2cccc(Cl)c2c(=O)n1-c1ccccc1 [duvelisib]
Outline: as §1

gandotinib = compound: Cc1cc(Nc2cc(CN3CCOCC3)c3nc(C)c(Cc4ccc(Cl)cc4F)n3n2)n[nH]1 [gandotinib]
Outline: as §1

tozasertib = compound: Cc1cc(Nc2cc(N3CCN(C)CC3)nc(Sc3ccc(NC(=O)C4CC4)cc3)n2)n[nH]1 [tozasertib]
Outline: as §1

[7] = compound: Cc1cc(SCc2sc(-c3ccc(C(F)(F)F)cc3)nc2C)ccc1OCC(=O)O
Outline: as §1

doramapimod = compound: Cc1ccc(-n2nc(C(C)(C)C)cc2NC(=O)Nc2ccc(OCCN3CCOCC3)c3ccccc23)cc1 [doramapimod]
Outline: as §1

ispinesib = compound: Cc1ccc(C(=O)N(CCCN)[C@@H](c2nc3cc(Cl)ccc3c(=O)n2Cc2ccccc2)C(C)C)cc1 [ispinesib]
Outline: as §1

UniProt Q13952, sequence (Q13952 whole entry, looked up): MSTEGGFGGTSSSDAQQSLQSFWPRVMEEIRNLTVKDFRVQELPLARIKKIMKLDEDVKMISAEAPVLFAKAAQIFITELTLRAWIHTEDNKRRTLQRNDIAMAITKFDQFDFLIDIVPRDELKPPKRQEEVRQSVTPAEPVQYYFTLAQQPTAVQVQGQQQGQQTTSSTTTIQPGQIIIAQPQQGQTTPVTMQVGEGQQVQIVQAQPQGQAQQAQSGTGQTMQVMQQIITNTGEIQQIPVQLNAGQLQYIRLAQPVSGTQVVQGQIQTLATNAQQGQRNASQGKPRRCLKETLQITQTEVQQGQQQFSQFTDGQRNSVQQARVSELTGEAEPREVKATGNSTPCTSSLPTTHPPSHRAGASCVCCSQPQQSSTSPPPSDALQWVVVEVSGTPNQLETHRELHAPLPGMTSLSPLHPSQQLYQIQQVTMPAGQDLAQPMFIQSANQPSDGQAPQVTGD
UniProt Q12769, sequence (Q12769 whole entry, looked up): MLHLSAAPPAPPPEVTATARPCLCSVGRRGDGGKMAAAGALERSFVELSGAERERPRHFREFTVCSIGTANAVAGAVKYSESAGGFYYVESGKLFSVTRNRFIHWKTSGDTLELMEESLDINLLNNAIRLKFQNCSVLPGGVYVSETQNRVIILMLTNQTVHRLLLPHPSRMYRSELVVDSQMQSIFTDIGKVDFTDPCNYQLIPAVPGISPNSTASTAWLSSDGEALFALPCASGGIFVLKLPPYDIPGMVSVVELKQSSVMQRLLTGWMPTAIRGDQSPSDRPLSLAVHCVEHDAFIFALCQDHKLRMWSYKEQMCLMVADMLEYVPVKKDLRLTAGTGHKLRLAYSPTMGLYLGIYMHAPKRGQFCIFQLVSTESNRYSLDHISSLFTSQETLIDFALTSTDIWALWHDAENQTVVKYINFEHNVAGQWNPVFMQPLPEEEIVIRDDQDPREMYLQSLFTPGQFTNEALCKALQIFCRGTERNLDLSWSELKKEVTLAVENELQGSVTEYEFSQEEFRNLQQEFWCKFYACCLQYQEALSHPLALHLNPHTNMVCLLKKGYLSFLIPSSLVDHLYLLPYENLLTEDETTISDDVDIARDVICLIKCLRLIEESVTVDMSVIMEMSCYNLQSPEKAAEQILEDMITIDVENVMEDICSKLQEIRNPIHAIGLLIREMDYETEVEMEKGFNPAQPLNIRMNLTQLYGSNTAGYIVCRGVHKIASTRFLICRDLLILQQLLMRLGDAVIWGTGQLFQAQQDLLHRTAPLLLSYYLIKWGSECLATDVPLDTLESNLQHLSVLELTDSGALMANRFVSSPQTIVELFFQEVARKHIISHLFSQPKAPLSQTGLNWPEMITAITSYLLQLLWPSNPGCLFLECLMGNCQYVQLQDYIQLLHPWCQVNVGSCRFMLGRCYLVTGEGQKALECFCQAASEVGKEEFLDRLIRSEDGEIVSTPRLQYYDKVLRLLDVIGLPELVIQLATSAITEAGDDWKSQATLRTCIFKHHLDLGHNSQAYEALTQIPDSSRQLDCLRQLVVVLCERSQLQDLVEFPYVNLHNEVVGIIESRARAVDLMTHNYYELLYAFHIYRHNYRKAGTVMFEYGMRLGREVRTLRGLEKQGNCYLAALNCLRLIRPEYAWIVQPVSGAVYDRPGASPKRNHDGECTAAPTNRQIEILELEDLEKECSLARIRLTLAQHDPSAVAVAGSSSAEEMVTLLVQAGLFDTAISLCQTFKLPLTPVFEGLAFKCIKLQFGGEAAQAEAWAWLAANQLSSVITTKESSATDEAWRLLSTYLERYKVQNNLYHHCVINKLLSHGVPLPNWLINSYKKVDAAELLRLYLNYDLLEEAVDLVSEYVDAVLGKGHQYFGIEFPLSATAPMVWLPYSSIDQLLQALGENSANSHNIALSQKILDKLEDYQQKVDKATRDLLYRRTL
UniProt Q96I59, sequence (Q96I59 whole entry, looked up): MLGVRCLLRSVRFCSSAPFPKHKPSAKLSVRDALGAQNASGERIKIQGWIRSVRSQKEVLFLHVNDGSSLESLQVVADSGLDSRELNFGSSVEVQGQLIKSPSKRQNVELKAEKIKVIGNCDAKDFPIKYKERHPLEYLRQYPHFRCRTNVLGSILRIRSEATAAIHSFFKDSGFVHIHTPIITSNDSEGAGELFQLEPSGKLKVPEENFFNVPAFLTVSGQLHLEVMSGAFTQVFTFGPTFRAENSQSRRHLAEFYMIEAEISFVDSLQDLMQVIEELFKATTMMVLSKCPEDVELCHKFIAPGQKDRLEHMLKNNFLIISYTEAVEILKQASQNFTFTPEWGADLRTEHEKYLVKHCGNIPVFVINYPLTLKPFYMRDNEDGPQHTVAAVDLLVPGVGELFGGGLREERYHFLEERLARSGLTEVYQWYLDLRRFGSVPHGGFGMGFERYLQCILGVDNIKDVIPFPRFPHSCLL
UniProt Q9UH92, sequence (Q9UH92 whole entry, looked up): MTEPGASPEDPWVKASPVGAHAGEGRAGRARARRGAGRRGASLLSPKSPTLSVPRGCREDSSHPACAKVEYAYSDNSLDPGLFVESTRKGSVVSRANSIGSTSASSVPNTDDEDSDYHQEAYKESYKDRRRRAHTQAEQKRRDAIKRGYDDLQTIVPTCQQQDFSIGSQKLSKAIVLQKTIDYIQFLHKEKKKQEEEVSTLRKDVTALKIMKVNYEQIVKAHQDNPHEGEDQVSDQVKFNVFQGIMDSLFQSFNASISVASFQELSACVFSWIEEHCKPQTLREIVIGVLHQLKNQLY
UniProt P40261, sequence (P40261 whole entry, looked up): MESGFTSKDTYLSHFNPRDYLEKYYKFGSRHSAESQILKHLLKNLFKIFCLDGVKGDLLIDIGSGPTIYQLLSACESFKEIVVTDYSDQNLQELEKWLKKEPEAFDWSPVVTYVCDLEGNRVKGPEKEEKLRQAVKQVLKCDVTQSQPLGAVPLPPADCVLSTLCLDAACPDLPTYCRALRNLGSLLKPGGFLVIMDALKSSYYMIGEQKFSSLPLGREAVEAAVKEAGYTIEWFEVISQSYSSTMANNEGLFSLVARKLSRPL
UniProt Q9ULX3, sequence (Q9ULX3 whole entry, looked up): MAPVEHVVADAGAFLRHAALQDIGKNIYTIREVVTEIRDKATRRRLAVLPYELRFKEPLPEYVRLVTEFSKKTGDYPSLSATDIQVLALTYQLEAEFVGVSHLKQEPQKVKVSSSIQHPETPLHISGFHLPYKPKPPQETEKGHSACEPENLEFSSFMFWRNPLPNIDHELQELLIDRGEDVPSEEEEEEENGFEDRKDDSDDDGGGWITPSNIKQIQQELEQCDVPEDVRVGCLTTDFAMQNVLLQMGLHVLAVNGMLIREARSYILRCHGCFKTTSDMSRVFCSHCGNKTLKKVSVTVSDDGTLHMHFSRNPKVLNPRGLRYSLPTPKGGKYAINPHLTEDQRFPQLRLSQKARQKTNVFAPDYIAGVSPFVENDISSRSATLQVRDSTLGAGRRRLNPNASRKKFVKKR
UniProt P57740, sequence (P57740 whole entry, looked up): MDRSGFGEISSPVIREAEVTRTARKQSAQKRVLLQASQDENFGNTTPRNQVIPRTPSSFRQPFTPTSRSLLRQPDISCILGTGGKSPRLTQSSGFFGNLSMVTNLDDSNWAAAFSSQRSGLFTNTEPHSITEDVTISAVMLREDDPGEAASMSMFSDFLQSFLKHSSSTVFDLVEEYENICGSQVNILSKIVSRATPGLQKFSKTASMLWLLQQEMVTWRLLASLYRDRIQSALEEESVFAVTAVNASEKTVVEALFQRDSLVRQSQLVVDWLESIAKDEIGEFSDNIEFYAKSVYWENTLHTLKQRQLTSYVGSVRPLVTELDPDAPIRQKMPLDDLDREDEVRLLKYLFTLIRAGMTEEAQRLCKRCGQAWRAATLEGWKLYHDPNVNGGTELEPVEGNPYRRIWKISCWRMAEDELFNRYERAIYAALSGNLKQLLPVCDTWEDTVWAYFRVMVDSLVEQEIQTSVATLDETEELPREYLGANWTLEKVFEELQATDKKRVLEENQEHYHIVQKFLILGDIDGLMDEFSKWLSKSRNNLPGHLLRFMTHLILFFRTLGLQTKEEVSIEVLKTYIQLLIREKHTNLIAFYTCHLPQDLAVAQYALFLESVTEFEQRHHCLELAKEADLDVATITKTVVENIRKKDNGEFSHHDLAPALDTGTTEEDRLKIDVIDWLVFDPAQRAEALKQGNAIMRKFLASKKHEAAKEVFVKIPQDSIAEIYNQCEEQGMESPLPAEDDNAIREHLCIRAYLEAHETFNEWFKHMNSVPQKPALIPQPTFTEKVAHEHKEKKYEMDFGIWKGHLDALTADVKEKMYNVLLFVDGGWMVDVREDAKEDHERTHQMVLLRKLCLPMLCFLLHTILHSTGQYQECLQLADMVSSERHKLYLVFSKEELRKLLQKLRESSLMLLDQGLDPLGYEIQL

Target | log2 fold change [1] | log2 fold change (filanesib) | log2 fold change (zotarolimus) | log2 fold change (idasanutlin) | log2 fold change (alisertib) | log2 fold change [2] | log2 fold change (gefitinib) | log2 fold change [3] | log2 fold change (lapatinib) | log2 fold change (pictilisib) | log2 fold change [4] | log2 fold change (crizotinib) | log2 fold change [5] | log2 fold change [6] | log2 fold change (duvelisib) | log2 fold change (gandotinib) | log2 fold change (tozasertib) | log2 fold change [7] | log2 fold change (doramapimod) | log2 fold change (ispinesib)
NUP107 (UniProt P57740) | -0.005 | 0.233 | 0.032 | 0.026 | 0.007 | -0.116 | -0.073 | -0.04 | 0.137 | -0.13 | 0.101 | -0.067 | -0.083 | -0.062 | 0.031 | -0.229 | 0.028 | 0.093 | 0.11 | -0.018
NFYC (UniProt Q13952) | -0.026 | -0.023 | 0.004 | -0.065 | -0.036 | 0.017 | -0.018 | 0.127 | 0.033 | 0.092 | 0.022 | 0.013 | 0.054 | 0.005 | 0.086 | 0.002 | 0.022 | 0.027 | 0.001 | 0.089
MLX (UniProt Q9UH92) | -0.054 | 0.027 | -0.009 | -0.071 | -0.014 | 0.025 | 0.022 | 0.057 | -0.099 | 0.05 | -0.038 | -0.188 | 0.092 | -0.001 | -0.131 | -0.239 | -0.043 | 0.115 | 0.03 | -0.186
NDUFB10 (UniProt O96000) | 0.044 | -0.025 | 0.006 | -0.035 | -0.021 | -0.047 | 0 | 0.05 | -0.035 | 0.082 | 0.024 | -0.025 | 0.012 | 0.027 | 0.023 | -0.029 | -0.002 | 0.024 | 0.003 | -0.073
NOB1 (UniProt Q9ULX3) | 0.16 | 0.001 | 0.026 | 0.068 | -0.14 | 0.044 | 0.01 | -0.13 | 0.045 | -0.042 | 0.012 | -0.142 | -0.033 | 0.15 | -0.046 | 0.019 | -0.067 | 0.113 | 0 | -0.038
NUP160 (UniProt Q12769) | -0.043 | -0.003 | 0.017 | 0.004 | -0.076 | -0.068 | 0.033 | 0.037 | 0.057 | -0.021 | 0.017 | -0.014 | 0.034 | -0.027 | 0.024 | -0.06 | 0.078 | 0.007 | 0.019 | 0.044
NNMT (UniProt P40261) | -0.057 | -0.163 | -0.001 | -0.076 | -0.06 | 0.216 | 0.041 | 0.017 | -0.019 | 0.06 | 0.039 | -0.08 | 0.085 | -0.06 | 0.06 | -0.002 | -0.007 | -0.09 | 0 | –
NARS2 (UniProt Q96I59) | -0.213 | -0.196 | 0.027 | -0.072 | -0.046 | 0.007 | -0.039 | 0.09 | -0.031 | -0.037 | 0.038 | -0.099 | 0.125 | -0.061 | 0.037 | 0.02 | -0.051 | -0.028 | -0.009 | -0.401 (active)
